The target of experiment [1] is Cytochrome P450 1A2 (Homo sapiens) (UniProt P05177). The experiment in a line: p450-cyp1a2 (AID 410; calls by dose curve; further: potency means the concentration at half of the fitted maximal effect). In outline: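 Human CYP1A2 (20nM) demethylated Luciferin-ME at its Km (100uM) in 100mM KPO4. After 10 min compound preincubation, NADPH regeneration ran the reaction 60 min at room temperature. Luciferin was read by luminescence, normalized to 57 uM furafylline.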

A short description of experiment [2]: Cell Viability - BJ (AID 421; calls by dose curve;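 further: potency means the concentration at half of the fitted maximal effect; cells exposed to compound for 40 hours at 37 °C before readout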). The settings on record: BJ fibroblast viability, qHTS. A digest of the protocol:
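Cytotoxicity in human BJ foreskin fibroblasts is scored as loss of cellular ATP after a 40-hour exposure, measured by luciferase luminescence. Controls are DMSO and 100 uM tamoxifen.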
A general note: Quantitative high-throughput screening tests each substance at several concentrations.

Experiment [3] in a line: Cell Viability - Jurkat (AID 426;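 active means dose-dependent loss of cell ATP signal giving a full or clear fitted curve, ranked by lower potency value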; further: potency means the concentration at half of the fitted maximal effect). The settings on record: qHTS. A digest of the protocol:
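Jurkat (clone E6-1, human T-cell leukemia) cells, 5000/well in complete medium, were exposed to compound for 40 hr at 37 °C. Viability was read as intracellular ATP by CellTiter-Glo luminescence; AC50 came from Hill fits of concentration-response data.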

Experiment [4] in a line: Cell Viability - Hek293 (AID 427;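 active means compounds whose dose-response curve shows a full or clear partial loss of cell viability, called from curve shape rather than a numeric limit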;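 further: potency means the concentration at half of the fitted maximal effect; cells exposed to compound for 40 hours at 37 °C before reading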). The settings on record: qHTS. In outline: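 qHTS, human embryonic kidney (adenovirus-transformed) cells; 40 hr cpd, 37 °C; CellTiter-Glo ATP luminescence. Norm: DMSO = 0, 100 uM tamoxifen = 100% inhibition. Hill-fit AC50.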
Experiment [5] in a line: Cell Viability - HepG2 (AID 433; calls by dose curve;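 further: potency means the concentration at half of the fitted maximal effect; potency for ATP loss meaning cytotoxicity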). The following applies: qHTS. In outline:
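HepG2 cells, 1500 per well, treated 40 hr at 37 °C in complete medium; viability from intracellular ATP by CellTiter-Glo luminescence. Normalized to DMSO and 100 uM tamoxifen; AC50 from Hill fit of qHTS concentration-response.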

Experiment [6] in a line: Cell Viability - MRC5 (AID 434; calls by dose curve;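 further: potency means the concentration at half of the fitted maximal effect; potency reflects cytotoxicity seen as loss of intracellular ATP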). The settings on record: MRC5 lung fibroblast viability, qHTS. A digest of the protocol:
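MRC5 normal human lung fibroblasts, 1500 cells/well, exposed to compound for 40 hr at 37 C. Cellular ATP was read by CellTiter-Glo luminescence; data normalized to DMSO and 100 uM tamoxifen, with AC50 from Hill fits.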

Experiment [7] is described as follows: Cell Viability - SK-N-SH (AID 435; calls by dose curve;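 further: potency means the concentration at half of the fitted maximal effect; compound exposure lasted 40 h at 37 °C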). The following applies: SK-N-SH neuroblastoma cell viability qHTS. In outline: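 SK-N-SH neuroblastoma cells (1500/well) treated 40 h at 37 °C in complete medium; viability read as cellular ATP by CellTiter-Glo luminescence. Normalized to DMSO and 100 uM tamoxifen; AC50 from Hill fits of qHTS concentration-response.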
Experiment [8] is described as follows: AP1 Signaling Pathway (AID 357). Further: on the % scale 0 is the no-effect control and ±100 the full control effect. A digest of the protocol:
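ME-180 cells with beta-lactamase reporter under AP-1 response element, stimulated with EC50 EGF; compounds tested in titration series, 5 h at 37 °C. CCF4 substrate added 2.5 h at room temperature; 460/530 nm emission ratio gave %activity and AC50.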

Experiment [9] can be described thus: Stat Signaling Pathway (AID 446).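 Further: ME-180 cervical cancer cells given 40 pM IL-6 alongside compound; SIE-controlled beta-lactamase reporter measured as 460/530 nm FRET emission ratio; on the % scale 0 is the no-effect control and ±100 the full control effect.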 In outline: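 Screening format detects activators and inhibitors alike: ME-180 SIE-bla cells stimulated at 40 pM IL-6 for 5 hrs with compound, then dual-emission beta-lactamase read at 405 nm excitation.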
Experiment [10] can be described thus: NFAT Signaling Pathway (AID 444).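 Further: carbachol stimulus at about its EC50 of 1 µM final; on the % scale 0 is the no-effect control and ±100 the full control effect.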 The settings on record: Jurkat NFAT-bla M1, carbachol, beta-lactamase ratio, 5 h. A digest of the protocol: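 Jurkat cells with NFAT-driven β-lactamase reporter and co-expressed M1 receptor, stimulated with carbachol (final 1 uM, ~EC50), compound titration, 5 h at 37 °C. CCF4 loaded 1 h at RT; 460/530 nm ratio gave %activity and AC50.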

The structures appear in SMILES notation. Values joined by “and” are separate entries in the source; they are usually repeats but may differ in a detail not shown here. Equal entries are not always repeated. Records with an inconclusive call do not appear. Values without a mark were called inactive. Active and inactive are the calls of the source. Unless noted, the call rests on the fitted dose curve; in most records, active means well fitted curve in either direction with a large enough effect (not every such curve was filed as active); inconclusive means small, poorly fitted or top-dose-only effect, or another doubt; inactive means flat fitted curve, though single readings scatter. Peptide text beside a SMILES is read from it.

Chain of Cytochrome P450 1A2 (Homo sapiens) (P05177 whole entry, looked up): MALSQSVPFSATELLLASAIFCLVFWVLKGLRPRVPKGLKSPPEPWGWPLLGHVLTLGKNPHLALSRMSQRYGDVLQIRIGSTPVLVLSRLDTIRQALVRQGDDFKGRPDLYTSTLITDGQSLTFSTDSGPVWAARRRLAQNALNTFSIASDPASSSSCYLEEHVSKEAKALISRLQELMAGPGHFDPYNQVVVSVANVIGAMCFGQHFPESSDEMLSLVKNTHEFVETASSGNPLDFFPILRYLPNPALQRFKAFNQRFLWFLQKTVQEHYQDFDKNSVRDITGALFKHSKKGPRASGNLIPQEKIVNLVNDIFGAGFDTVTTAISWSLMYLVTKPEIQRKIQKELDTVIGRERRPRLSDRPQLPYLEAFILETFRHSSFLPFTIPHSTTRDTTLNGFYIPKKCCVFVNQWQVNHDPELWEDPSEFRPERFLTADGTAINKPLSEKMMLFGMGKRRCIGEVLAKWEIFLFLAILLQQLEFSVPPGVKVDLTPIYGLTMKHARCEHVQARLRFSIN

`CC(C)c1ccc2c(c1)c(SC(C)(C)C)c(CC(C)(C)C(=O)O)n2Cc1ccc(Cl)cc1`: the Potency in [1] is 25.1 µM (active) and 31.6 µM (active).

For the compound `CS(=O)(=O)OCCCCOS(C)(=O)=O`, the Potency in experiment [2], in experiment [3], in [4], in experiment [5], in [6] and in [7] was greater than 92 µM throughout.

In the case of `Cc1cccc(CN2CCN(C(c3ccccc3)c3ccc(Cl)cc3)CC2)c1` (stereo not drawn), the compound was classed as inactive in experiment [8] and in experiment [9].

On to `N=C(N=C(N)N)N1CCOCC1`, for which the compound was called inactive in [8] and in experiment [9]. In [10] (at 17.2 µM (top of the series)), the activity change, negative = inhibition is -6.61%.

Regarding `CC(C)Oc1ccc2c(=O)c(-c3ccccc3)coc2c1`, the compound was classed as inactive in [8] and in experiment [9]. In addition, the activity change, negative = inhibition in experiment [10] (at 17.2 µM (top of the series)) is 5.32%.

Consider `C[C@H](Cc1ccc(O)c(O)c1)[C@@H](C)Cc1ccc(O)c(O)c1`, for which the Potency in [1] was 31.6 µM (active).

With `COC(=O)C1=C(C)NC(C)=C(C(=O)OC(C)C)C1c1cccc2nonc12` (stereo not drawn), in experiment [1], the Potency is 31.6 µM (active).

As for `O=c1ccc2ccc(O)c(O)c2o1`, the result in [8] and in experiment [9] was inactive. Also, in experiment [10] (at 38 µM (top of the series)), the activity change, negative = inhibition was -9.14%.

Consider `COC(=O)[C@H](Cc1ccccc1)NC(=O)[C@@H](N)CC(=O)O` (H-Asp-Phe-OMe), for which the Potency in [2], in [3], in experiment [4], in [5], in [6] and in experiment [7] was greater than 92 µM each time.

For `O=C1NC(=O)C(c2ccccc2[N+](=O)[O-])=C1Nc1ccc(O)c(Cl)c1`, in experiment [1], the Potency is 7.94 µM (active). Further, the activity change, negative = inhibition in experiment [10] (at 38 µM (top of the series)) is -15.2%. In [9], the result was inactive.

Regarding `Cc1cc(O)c2c(c1)C(=O)c1cc(O)cc(O)c1C2=O`, the Potency is 3.16 µM (active) and 398 nM (active) in experiment [1]; greater than 92 µM in [2]; greater than 92 µM in experiment [6]; 35 µM (active) in [7]. Further, the activity change, negative = inhibition in experiment [10] (at 38 µM (top of the series)) was 7.8%.

`CCCCN(CCCC)CCC(O)c1cc2c(Cl)cc(Cl)cc2c2cc(C(F)(F)F)ccc12` (stereo not drawn): the call in experiment [8] and in experiment [9] was inactive. Further, the activity change, negative = inhibition in experiment [10] (at 17.2 µM (top of the series)) is 14.4%.

On to `COc1cc(OC)c(C(=O)CCCN2CCCC2)c(OC)c1`, for which the outcome in experiment [8] and in experiment [9] was inactive.

Regarding `COc1ccc2cc([C@H](C)C(=O)O)ccc2c1`, the result in [8] and in experiment [9] was inactive. Also, the activity change, negative = inhibition in experiment [10] (at 17.2 µM (top of the series)) was -15.8% and 6.69% and 9.43%; in experiment [10] (at 38 µM (top of the series)), 0.0959%.
